Here are results for twelve sequences from publication PMC5700166.

Residue numbers refer to the chain shown, from its start.

Holding throughout (assay): protein-binding microarray (PBM); PBM: ~300 nM protein, 6 mM HEPES pH 7.8, 80 mM KCl, 0.5 mM EDTA, 0.5 mM EGTA, 6% glycerol, 35 ng/ul poly-dIdC, 1% milk, 1 h, room temperature; Ap Aiptasia and Nv Nematostella (sea anemones) / Co Capsaspora / Aq Amphimedon (sponge) / Dm Drosophila / Hu human; RHD is the Rel homology domain; high values mean tight binding
What all share (details): dsDNA, one strand shown

In one test the target is T1, GST-Ap-NF-kB RHD (Exaiptasia pallida (Aiptasia), UniProt A0A913YAJ5 2-422).
T1 sequence: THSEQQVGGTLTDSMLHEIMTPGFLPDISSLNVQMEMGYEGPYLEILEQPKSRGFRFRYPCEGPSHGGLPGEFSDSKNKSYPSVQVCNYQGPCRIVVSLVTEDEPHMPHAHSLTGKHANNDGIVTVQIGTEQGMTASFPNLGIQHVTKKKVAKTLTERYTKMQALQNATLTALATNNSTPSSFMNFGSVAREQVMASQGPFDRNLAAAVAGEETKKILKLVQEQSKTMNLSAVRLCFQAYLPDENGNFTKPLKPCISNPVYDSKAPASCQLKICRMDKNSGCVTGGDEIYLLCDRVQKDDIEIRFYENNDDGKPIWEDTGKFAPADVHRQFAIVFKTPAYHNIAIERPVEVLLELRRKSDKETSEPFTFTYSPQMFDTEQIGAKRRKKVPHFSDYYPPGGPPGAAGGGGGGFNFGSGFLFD

Test [1] addresses T2, GST-Nv-NF-kB (Cys allele) (Nematostella vectensis, UniProt E5G601 2-411).
T2 sequence: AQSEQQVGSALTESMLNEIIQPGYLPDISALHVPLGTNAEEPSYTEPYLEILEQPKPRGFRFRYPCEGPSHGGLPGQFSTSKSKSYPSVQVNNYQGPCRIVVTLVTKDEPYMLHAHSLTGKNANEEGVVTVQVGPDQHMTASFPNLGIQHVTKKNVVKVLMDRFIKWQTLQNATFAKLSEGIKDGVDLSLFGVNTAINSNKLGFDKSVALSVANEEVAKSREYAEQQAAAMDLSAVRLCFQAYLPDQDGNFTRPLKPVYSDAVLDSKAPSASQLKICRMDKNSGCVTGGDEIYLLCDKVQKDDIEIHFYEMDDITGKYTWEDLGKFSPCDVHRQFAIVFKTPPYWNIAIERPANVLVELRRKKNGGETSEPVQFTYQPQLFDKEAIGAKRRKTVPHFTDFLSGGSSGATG

Test [2] concerns the target T3, GST-Nv-NF-kB (Ser allele) (Nematostella vectensis, UniProt A7UNT2 2-411).
T3 sequence: T2 sequence with Q21R, C66S, S207N, E215Q, V217A, E225K, A268E, D399E

Another test addresses T4, GST-Co-NF-kB (Capsaspora owczarzaki, UniProt F1ARL5 200-546).
T4 sequence: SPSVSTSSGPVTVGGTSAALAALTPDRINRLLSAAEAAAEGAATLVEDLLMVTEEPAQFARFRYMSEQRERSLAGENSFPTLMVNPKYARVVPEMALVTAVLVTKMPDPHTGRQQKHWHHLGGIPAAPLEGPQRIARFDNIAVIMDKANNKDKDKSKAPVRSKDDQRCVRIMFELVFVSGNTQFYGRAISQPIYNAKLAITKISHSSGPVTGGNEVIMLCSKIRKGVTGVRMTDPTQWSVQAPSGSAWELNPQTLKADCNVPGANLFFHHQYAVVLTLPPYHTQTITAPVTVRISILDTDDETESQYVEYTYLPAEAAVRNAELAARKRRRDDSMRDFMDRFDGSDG

The target of a further test is T5, GST-Dm-Relish (Drosophila melanogaster, UniProt Q94527 99-473).
T5 sequence: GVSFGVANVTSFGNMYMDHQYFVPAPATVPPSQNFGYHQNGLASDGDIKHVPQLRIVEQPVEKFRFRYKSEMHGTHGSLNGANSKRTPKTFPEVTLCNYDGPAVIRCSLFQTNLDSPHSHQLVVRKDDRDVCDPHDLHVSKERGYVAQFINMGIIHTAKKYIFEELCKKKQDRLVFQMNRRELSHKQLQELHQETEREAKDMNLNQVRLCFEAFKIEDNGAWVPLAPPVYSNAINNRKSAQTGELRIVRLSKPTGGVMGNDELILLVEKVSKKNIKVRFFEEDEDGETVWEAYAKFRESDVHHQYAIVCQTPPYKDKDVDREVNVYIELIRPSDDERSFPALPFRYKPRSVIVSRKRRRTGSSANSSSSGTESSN

In the next test the target is T6, GST-Aq-NF-kB (Amphimedon queenslandica, UniProt A9Y5G7 2-389).
T6 sequence: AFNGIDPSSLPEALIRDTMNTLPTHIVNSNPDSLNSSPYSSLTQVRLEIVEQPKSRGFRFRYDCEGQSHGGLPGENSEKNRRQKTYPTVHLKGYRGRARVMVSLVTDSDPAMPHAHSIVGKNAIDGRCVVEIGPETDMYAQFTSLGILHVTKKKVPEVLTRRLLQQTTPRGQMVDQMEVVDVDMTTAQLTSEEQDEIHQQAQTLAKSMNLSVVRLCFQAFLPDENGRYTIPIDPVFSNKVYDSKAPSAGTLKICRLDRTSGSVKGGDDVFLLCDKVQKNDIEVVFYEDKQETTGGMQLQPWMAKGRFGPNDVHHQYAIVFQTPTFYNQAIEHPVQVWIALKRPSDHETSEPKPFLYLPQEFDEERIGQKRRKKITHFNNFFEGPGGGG

A further test addresses GST-Hu-p50 (Homo sapiens, UniProt P19838 7-356).

GST-Hu-p50, sequence (P19838 7-356): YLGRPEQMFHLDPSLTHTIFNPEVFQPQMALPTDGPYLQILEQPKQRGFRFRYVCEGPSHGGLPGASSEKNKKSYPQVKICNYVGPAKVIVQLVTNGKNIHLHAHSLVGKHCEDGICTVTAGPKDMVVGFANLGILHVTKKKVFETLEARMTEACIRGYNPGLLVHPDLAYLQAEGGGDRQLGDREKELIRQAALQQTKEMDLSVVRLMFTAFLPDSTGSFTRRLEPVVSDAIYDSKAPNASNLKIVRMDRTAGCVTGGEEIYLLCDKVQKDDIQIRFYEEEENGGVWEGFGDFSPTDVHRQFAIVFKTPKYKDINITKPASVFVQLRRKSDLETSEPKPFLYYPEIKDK

For “CCGATTAACATCAGCAACCCCCCTGATGTTAATCGGGTCTTGATTCGCTTGACGCTGCTG”, the binding signal was 5.04 z-score with GST-Ap-NF-kB RHD; 3.58 z-score in test [1]; 3.86 z-score in test [2]; 2.82 z-score in the test with GST-Co-NF-kB; 6.14 z-score with GST-Dm-Relish; 4.16 z-score with GST-Aq-NF-kB. This sequence also came in with a binding signal with GST-Hu-p50 of 4.83 z-score.

As to “CCGATTAACATCAGGATTACCCCTGATGTTAATCGGGTCTTGATTCGCTTGACGCTGCTG”, the binding signal in the test with GST-Ap-NF-kB RHD came out at 4.61 z-score; in test [1], 4.15 z-score; in test [2] it was 3.63 z-score; in the test with GST-Co-NF-kB, 3.97 z-score; in the test with GST-Dm-Relish, 4.19 z-score; in the test with GST-Aq-NF-kB it was 5.53 z-score. The binding signal with GST-Hu-p50 came out at 3.75 z-score.

On to “CCGATTAACATCAAGTCCCCCCCTGATGTTAATCGGGTCTTGATTCGCTTGACGCTGCTG”, for which the binding signal was found to be 6.57 z-score with GST-Ap-NF-kB RHD; 4.81 z-score in test [1]; 5.16 z-score in test [2]; 6.94 z-score with GST-Co-NF-kB; 5.61 z-score with GST-Dm-Relish; 5.07 z-score with GST-Aq-NF-kB. Moreover, the binding signal with GST-Hu-p50 amounted to 4.23 z-score.

Consider “CCGATTAACATCAAAACTTCCCCTGATGTTAATCGGGTCTTGATTCGCTTGACGCTGCTG”, for which the binding signal with GST-Ap-NF-kB RHD was determined as 8.71 z-score; in test [1], 10.4 z-score; in test [2], 12.1 z-score; with GST-Co-NF-kB, 9.44 z-score; with GST-Dm-Relish, 8.98 z-score; with GST-Aq-NF-kB, 8.18 z-score. The same sequence showed a binding signal in the test with GST-Hu-p50 of 7.33 z-score.

With “CCGATTAACATCACTCATCCCCGTGATGTTAATCGGGTCTTGATTCGCTTGACGCTGCTG”, the binding signal with GST-Ap-NF-kB RHD amounted to 1.85 z-score; in test [1] it was 3.17 z-score; in test [2], 3.8 z-score; with GST-Co-NF-kB, 2.78 z-score; with GST-Dm-Relish, 2.33 z-score; with GST-Aq-NF-kB, 2.51 z-score. In the test with GST-Hu-p50, this sequence registered a binding signal of 2.23 z-score.

For the sequence “CCGATTAACATCAGGTATCCCCATGATGTTAATCGGGTCTTGATTCGCTTGACGCTGCTG”, the binding signal was 5.17 z-score in the test with GST-Ap-NF-kB RHD; 3.31 z-score in test [1]; 4.07 z-score in test [2]; 3.11 z-score with GST-Co-NF-kB; 5 z-score in the test with GST-Dm-Relish; 3 z-score with GST-Aq-NF-kB. In addition, in the test with GST-Hu-p50, the binding signal was found to be 3 z-score.

Turning to “CCGATTAACATCATGGGGGAAAATGATGTTAATCGGGTCTTGATTCGCTTGACGCTGCTG”, the binding signal with GST-Ap-NF-kB RHD amounted to 5.67 z-score; in test [1], 6.78 z-score; in test [2], 9.23 z-score; with GST-Co-NF-kB it was 10.9 z-score; with GST-Dm-Relish it was 3.09 z-score; with GST-Aq-NF-kB, 5.39 z-score. For the same sequence, in the test with GST-Hu-p50, the binding signal was 6.88 z-score.

For the sequence “CCGATTAACATCAGGGGATTACATGATGTTAATCGGGTCTTGATTCGCTTGACGCTGCTG”, the binding signal in the test with GST-Ap-NF-kB RHD stood at 6.52 z-score; in test [1], 6.73 z-score; in test [2], 8.01 z-score; with GST-Co-NF-kB it was 3.12 z-score; with GST-Dm-Relish it was 8 z-score; in the test with GST-Aq-NF-kB, 5.64 z-score. The same sequence yielded a binding signal in the test with GST-Hu-p50 of 5.79 z-score.

Regarding “CCGATTAACATCAGGGAAAACAATGATGTTAATCGGGTCTTGATTCGCTTGACGCTGCTG”, the binding signal with GST-Ap-NF-kB RHD came to 3.05 z-score; in test [1], 4.96 z-score; in test [2] it was 6.37 z-score; in the test with GST-Co-NF-kB, 5.48 z-score; in the test with GST-Dm-Relish, 1.47 z-score; with GST-Aq-NF-kB, 3.34 z-score. Further, the binding signal in the test with GST-Hu-p50 amounted to 3.66 z-score.

With “CCGATTAACATCACAAGTTCCCCTGATGTTAATCGGGTCTTGATTCGCTTGACGCTGCTG”, the binding signal is 7.44 z-score in the test with GST-Ap-NF-kB RHD; 7.71 z-score in test [1]; 8.61 z-score in test [2]; 7.27 z-score in the test with GST-Co-NF-kB; 6.56 z-score with GST-Dm-Relish; 6.21 z-score with GST-Aq-NF-kB. Moreover, the binding signal with GST-Hu-p50 was found to be 5.93 z-score.

For “CCGATTAACATCAAAATACCCCGTGATGTTAATCGGGTCTTGATTCGCTTGACGCTGCTG”, the binding signal is 6.29 z-score in the test with GST-Ap-NF-kB RHD; 5.39 z-score in test [1]; 5.69 z-score in test [2]; 5.77 z-score in the test with GST-Co-NF-kB; 5.44 z-score with GST-Dm-Relish; 5.69 z-score in the test with GST-Aq-NF-kB. The same sequence had a binding signal with GST-Hu-p50 of 5.49 z-score.

In the case of “CCGATTAACATCAGGGACTCCCCTGATGTTAATCGGGTCTTGATTCGCTTGACGCTGCTG”, the binding signal came to 11.3 z-score with GST-Ap-NF-kB RHD; 9.16 z-score in test [1]; 7.65 z-score in test [2]; 4.68 z-score in the test with GST-Co-NF-kB; 10.3 z-score in the test with GST-Dm-Relish; 9.57 z-score in the test with GST-Aq-NF-kB. Moreover, the binding signal in the test with GST-Hu-p50 is 6.03 z-score.
